Assay results from ChEMBL document CHEMBL1961873, “Compounds: GSK PKIS; Assays: Nanosyn kinase panel” (2012).

Assays:
[1] = target: Dual specificity protein kinase TTK (Homo sapiens) (UniProt P33981); details: at 0.1 µM
[2] = system: Receptor-type tyrosine-protein kinase FLT3 (Homo sapiens), P36888 [D835Y]; details: at 1 µM
[3] = target: Vascular endothelial growth factor receptor 3 (Homo sapiens) (UniProt P35916); details: at 0.1 µM
[4] = target: Vascular endothelial growth factor receptor 3 (Homo sapiens) (UniProt P35916); details: at 1 µM
[5] = target: Macrophage colony-stimulating factor 1 receptor (Homo sapiens) (UniProt P07333); details: at 0.1 µM
[6] = target: Macrophage colony-stimulating factor 1 receptor (Homo sapiens) (UniProt P07333); details: at 1 µM
[7] = target: Tyrosine-protein kinase Fyn (Homo sapiens) (UniProt P06241); details: at 0.1 µM
[8] = target: Tyrosine-protein kinase Fyn (Homo sapiens) (UniProt P06241); details: at 1 µM
[9] = target: Tyrosine-protein kinase HCK (Homo sapiens) (UniProt P08631); details: at 0.1 µM
[10] = target: Tyrosine-protein kinase HCK (Homo sapiens) (UniProt P08631); details: at 1 µM
[11] = target: Insulin-like growth factor 1 receptor (Homo sapiens) (UniProt P08069); details: at 0.1 µM
[12] = target: Insulin-like growth factor 1 receptor (Homo sapiens) (UniProt P08069); details: at 1 µM
[13] = target: Insulin receptor (Homo sapiens) (UniProt P06213); details: at 0.1 µM
[14] = target: Insulin receptor (Homo sapiens) (UniProt P06213); details: at 1 µM
[15] = target: Insulin receptor-related protein (Homo sapiens) (UniProt P14616); details: at 0.1 µM
[16] = target: Insulin receptor-related protein (Homo sapiens) (UniProt P14616); details: at 1 µM
[17] = target: Tyrosine-protein kinase ITK/TSK (Homo sapiens) (UniProt Q08881); details: at 0.1 µM
[18] = target: Tyrosine-protein kinase ITK/TSK (Homo sapiens) (UniProt Q08881); details: at 1 µM
[19] = target: Tyrosine-protein kinase JAK1 (Homo sapiens) (UniProt P23458); details: at 0.1 µM
[20] = target: Tyrosine-protein kinase JAK1 (Homo sapiens) (UniProt P23458); details: at 1 µM
[21] = target: Tyrosine-protein kinase JAK2 (Homo sapiens) (UniProt O60674); details: at 0.1 µM
[22] = target: Tyrosine-protein kinase JAK2 (Homo sapiens) (UniProt O60674); details: at 1 µM
[23] = target: Tyrosine-protein kinase JAK3 (Homo sapiens) (UniProt P52333); details: at 0.1 µM
[24] = target: Tyrosine-protein kinase JAK3 (Homo sapiens) (UniProt P52333); details: at 1 µM
[25] = target: Vascular endothelial growth factor receptor 2 (Homo sapiens) (UniProt P35968); details: at 0.1 µM
[26] = target: Vascular endothelial growth factor receptor 2 (Homo sapiens) (UniProt P35968); details: at 1 µM
[27] = target: Mast/stem cell growth factor receptor Kit (Homo sapiens) (UniProt P10721); details: at 0.1 µM
[28] = target: Mast/stem cell growth factor receptor Kit (Homo sapiens) (UniProt P10721); details: at 1 µM
[29] = system: Mast/stem cell growth factor receptor Kit (Homo sapiens), P10721 [D816V]; details: at 0.1 µM
[30] = system: Mast/stem cell growth factor receptor Kit (Homo sapiens), P10721 [D816V]; details: at 1 µM
[31] = system: Mast/stem cell growth factor receptor Kit (Homo sapiens), P10721 [T670I]; details: at 0.1 µM
[32] = system: Mast/stem cell growth factor receptor Kit (Homo sapiens), P10721 [T670I]; details: at 1 µM
[33] = system: Mast/stem cell growth factor receptor Kit (Homo sapiens), P10721 [V560G]; details: at 0.1 µM
[34] = system: Mast/stem cell growth factor receptor Kit (Homo sapiens), P10721 [V560G]; details: at 1 µM
[35] = target: Tyrosine-protein kinase Lck (Homo sapiens) (UniProt P06239); details: at 0.1 µM
[36] = target: Tyrosine-protein kinase Lck (Homo sapiens) (UniProt P06239); details: at 1 µM
[37] = target: Leukocyte tyrosine kinase receptor (Homo sapiens) (UniProt P29376); details: at 0.1 µM
[38] = target: Leukocyte tyrosine kinase receptor (Homo sapiens) (UniProt P29376); details: at 1 µM
[39] = target: Tyrosine-protein kinase Lyn (Homo sapiens) (UniProt P07948); details: at 0.1 µM
[40] = target: Tyrosine-protein kinase Lyn (Homo sapiens) (UniProt P07948); details: at 1 µM
[41] = target: Tyrosine-protein kinase Lyn (Homo sapiens) (UniProt P07948); details: at 0.1 µM; remark: listed apart in the source
[42] = target: Tyrosine-protein kinase Lyn (Homo sapiens) (UniProt P07948); details: at 1 µM; remark: listed apart in the source
[43] = target: Tyrosine-protein kinase Mer (Homo sapiens) (UniProt Q12866); details: at 0.1 µM
[44] = target: Tyrosine-protein kinase Mer (Homo sapiens) (UniProt Q12866); details: at 1 µM
[45] = target: Hepatocyte growth factor receptor (Homo sapiens) (UniProt P08581); details: at 0.1 µM
[46] = target: Hepatocyte growth factor receptor (Homo sapiens) (UniProt P08581); details: at 1 µM
[47] = target: Muscle, skeletal receptor tyrosine-protein kinase (Homo sapiens) (UniProt O15146); details: at 0.1 µM
[48] = target: Muscle, skeletal receptor tyrosine-protein kinase (Homo sapiens) (UniProt O15146); details: at 1 µM
[49] = target: Platelet-derived growth factor receptor alpha (Homo sapiens) (UniProt P16234); details: at 0.1 µM
[50] = target: Platelet-derived growth factor receptor alpha (Homo sapiens) (UniProt P16234); details: at 1 µM
[51] = system: Platelet-derived growth factor receptor alpha (Homo sapiens), P16234 [D842V]; details: at 0.1 µM
[52] = system: Platelet-derived growth factor receptor alpha (Homo sapiens), P16234 [D842V]; details: at 1 µM
[53] = system: Platelet-derived growth factor receptor alpha (Homo sapiens), P16234 [T674I]; details: at 0.1 µM
[54] = system: Platelet-derived growth factor receptor alpha (Homo sapiens), P16234 [T674I]; details: at 1 µM
[55] = system: Platelet-derived growth factor receptor alpha (Homo sapiens), P16234 [V561D]; details: at 0.1 µM
[56] = system: Platelet-derived growth factor receptor alpha (Homo sapiens), P16234 [V561D]; details: at 1 µM

Tyrosine-protein kinase Lyn (Homo sapiens), sequence (P07948 2-512 limits assumed): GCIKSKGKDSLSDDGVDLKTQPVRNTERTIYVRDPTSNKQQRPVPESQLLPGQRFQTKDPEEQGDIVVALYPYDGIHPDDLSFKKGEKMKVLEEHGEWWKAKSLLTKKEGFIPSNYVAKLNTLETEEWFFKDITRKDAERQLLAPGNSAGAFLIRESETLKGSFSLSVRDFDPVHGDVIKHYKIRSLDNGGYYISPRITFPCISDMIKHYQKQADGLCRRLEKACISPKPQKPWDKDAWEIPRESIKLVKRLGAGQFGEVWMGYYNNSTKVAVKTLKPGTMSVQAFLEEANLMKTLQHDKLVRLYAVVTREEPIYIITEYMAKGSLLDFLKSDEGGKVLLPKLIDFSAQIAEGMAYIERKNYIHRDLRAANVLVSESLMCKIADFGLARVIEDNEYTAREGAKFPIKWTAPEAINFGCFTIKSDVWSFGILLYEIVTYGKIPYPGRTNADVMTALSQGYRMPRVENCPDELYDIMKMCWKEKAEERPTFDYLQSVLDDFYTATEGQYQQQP
Vascular endothelial growth factor receptor 2 (Homo sapiens), sequence (P35968 whole entry): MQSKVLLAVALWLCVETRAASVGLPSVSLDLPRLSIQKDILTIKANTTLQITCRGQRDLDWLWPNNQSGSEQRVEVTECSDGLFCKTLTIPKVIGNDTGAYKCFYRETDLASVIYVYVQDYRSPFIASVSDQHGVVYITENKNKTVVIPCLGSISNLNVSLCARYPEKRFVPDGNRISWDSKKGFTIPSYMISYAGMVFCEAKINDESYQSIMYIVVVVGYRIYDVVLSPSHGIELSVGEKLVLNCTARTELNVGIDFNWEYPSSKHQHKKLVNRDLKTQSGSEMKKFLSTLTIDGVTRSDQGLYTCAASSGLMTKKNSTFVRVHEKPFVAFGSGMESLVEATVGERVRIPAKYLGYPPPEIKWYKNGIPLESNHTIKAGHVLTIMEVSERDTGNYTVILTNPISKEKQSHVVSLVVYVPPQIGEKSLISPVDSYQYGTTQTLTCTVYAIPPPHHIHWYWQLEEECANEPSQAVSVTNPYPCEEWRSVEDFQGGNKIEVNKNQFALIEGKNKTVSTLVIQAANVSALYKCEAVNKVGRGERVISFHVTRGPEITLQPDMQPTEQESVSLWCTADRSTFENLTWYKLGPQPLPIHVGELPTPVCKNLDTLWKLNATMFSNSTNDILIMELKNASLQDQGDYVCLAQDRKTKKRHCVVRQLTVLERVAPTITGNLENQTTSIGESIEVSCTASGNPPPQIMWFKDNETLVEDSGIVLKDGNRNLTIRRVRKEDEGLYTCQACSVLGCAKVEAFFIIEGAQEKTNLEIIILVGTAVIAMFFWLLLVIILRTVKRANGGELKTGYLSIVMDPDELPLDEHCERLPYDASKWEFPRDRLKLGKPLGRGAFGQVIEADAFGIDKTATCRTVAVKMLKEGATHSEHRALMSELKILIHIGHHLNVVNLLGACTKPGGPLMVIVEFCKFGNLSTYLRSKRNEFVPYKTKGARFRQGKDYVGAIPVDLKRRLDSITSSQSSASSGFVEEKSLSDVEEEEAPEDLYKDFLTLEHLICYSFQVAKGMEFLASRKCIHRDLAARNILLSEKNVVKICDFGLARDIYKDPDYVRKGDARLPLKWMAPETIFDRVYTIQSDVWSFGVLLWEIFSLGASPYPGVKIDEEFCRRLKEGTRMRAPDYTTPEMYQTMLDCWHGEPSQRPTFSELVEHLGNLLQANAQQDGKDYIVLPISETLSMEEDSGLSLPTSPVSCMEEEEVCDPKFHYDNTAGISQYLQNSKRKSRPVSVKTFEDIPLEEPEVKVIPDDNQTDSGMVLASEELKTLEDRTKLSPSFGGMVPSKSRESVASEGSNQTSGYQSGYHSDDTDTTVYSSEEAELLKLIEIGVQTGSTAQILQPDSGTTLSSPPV
Platelet-derived growth factor receptor alpha (Homo sapiens), P16234 [V561D], sequence (P16234 whole entry V561D): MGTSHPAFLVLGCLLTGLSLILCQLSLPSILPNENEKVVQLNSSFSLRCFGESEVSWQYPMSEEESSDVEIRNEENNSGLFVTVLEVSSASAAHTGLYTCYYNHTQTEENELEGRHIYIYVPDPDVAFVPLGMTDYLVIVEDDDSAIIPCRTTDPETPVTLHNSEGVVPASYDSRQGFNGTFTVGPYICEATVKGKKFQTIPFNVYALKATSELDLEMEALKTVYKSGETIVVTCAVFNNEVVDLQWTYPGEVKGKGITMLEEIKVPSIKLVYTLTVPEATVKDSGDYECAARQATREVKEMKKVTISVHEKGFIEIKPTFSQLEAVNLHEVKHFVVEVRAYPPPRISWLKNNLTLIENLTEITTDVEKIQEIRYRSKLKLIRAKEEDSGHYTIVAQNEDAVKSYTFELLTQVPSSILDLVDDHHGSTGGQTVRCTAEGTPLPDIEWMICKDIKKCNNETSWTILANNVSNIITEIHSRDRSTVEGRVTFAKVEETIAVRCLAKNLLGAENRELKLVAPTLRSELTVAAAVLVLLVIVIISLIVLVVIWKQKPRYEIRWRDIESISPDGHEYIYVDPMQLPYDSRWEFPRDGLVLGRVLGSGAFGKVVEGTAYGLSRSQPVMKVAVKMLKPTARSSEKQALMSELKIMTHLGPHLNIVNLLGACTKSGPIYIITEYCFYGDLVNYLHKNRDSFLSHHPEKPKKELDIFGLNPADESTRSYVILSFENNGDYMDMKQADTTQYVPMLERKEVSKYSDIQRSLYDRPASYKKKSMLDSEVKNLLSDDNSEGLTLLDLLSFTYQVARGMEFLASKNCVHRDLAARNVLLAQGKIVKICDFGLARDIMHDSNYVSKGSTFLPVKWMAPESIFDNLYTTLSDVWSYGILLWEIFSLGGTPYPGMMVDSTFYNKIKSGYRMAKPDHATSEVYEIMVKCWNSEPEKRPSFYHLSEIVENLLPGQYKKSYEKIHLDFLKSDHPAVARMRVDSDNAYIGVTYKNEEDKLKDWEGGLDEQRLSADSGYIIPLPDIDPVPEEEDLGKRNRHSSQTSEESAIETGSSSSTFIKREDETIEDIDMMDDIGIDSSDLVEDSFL
Tyrosine-protein kinase Mer (Homo sapiens), sequence (Q12866 whole entry): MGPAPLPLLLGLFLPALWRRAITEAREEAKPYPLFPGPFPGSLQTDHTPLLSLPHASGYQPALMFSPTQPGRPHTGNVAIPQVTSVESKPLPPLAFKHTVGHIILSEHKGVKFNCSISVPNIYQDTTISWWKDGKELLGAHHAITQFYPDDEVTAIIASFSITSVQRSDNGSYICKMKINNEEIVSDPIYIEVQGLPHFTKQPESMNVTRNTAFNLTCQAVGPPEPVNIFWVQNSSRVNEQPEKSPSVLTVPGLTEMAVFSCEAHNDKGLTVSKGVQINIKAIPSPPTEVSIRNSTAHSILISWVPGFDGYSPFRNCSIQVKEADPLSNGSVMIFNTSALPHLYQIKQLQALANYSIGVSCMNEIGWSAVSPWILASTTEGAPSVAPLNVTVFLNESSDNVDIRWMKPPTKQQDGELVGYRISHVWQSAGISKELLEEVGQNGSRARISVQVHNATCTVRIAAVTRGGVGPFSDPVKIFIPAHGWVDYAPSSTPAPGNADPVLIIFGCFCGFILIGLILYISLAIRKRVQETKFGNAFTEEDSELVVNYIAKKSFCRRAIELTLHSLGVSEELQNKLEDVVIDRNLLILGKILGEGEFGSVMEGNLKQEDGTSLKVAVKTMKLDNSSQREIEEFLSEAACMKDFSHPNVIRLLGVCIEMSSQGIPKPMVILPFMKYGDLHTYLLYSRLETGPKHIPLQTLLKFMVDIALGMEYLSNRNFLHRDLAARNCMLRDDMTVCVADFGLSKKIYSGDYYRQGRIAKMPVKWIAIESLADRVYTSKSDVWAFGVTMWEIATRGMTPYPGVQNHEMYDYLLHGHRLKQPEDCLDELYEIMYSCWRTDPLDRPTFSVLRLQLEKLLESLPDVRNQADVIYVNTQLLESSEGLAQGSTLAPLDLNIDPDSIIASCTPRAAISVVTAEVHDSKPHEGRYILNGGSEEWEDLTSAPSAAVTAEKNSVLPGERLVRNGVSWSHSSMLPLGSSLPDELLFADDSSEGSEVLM
Mast/stem cell growth factor receptor Kit (Homo sapiens), P10721 [D816V], sequence (P10721 whole entry D816V): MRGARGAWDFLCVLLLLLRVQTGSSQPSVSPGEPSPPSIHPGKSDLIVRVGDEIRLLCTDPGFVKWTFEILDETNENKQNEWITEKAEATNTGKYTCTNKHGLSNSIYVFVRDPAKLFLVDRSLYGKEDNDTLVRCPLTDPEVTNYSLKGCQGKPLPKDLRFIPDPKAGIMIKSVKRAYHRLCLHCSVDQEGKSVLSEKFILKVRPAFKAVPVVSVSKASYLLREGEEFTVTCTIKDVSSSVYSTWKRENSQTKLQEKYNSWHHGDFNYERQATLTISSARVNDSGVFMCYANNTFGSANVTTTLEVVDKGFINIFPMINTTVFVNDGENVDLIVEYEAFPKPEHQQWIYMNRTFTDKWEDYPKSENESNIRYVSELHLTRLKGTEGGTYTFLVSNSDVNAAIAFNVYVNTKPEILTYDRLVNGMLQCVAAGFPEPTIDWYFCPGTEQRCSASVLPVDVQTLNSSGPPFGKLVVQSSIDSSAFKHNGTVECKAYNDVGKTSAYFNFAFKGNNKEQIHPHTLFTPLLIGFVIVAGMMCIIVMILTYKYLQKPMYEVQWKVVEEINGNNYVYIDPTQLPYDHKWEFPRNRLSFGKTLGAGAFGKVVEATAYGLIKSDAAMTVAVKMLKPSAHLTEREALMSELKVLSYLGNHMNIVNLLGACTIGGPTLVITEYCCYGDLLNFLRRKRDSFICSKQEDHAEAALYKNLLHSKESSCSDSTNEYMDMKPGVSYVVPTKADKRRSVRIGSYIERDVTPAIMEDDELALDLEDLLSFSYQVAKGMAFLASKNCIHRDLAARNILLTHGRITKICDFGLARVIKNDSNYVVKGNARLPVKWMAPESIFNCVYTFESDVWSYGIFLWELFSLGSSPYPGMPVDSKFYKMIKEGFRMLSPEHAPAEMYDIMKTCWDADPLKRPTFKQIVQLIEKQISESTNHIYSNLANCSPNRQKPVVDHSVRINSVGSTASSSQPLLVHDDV

**Q.** Which results are given for CNC(=O)Oc1cc(C)c(/C=C/c2cncc(C(=O)NC)c2)c(C)c1?
**A.** inhibition [1]: 3.53%; inhibition [2]: -6.68%; inhibition [3]: 2.38%; inhibition [4]: 3.06%; inhibition [5]: 4.08%; inhibition [6]: 28.3%; inhibition [7]: 4.17%; inhibition [8]: 32.4%; inhibition [9]: 14.3%; inhibition [10]: 51.1%; inhibition [11]: 6.27%; inhibition [12]: 6.14%; inhibition [13]: 3.13%; inhibition [14]: 3.08%; inhibition [15]: 3.12%; inhibition [16]: 2.02%; inhibition [17]: 0.99%; inhibition [18]: 1.69%; inhibition [19]: 3.98%; inhibition [20]: -1.5%; inhibition [21]: 1.67%; inhibition [22]: 1.34%; inhibition [23]: 0.21%; inhibition [24]: -1.11%; inhibition [25]: -0.28%; inhibition [26]: 4.06%; inhibition [27]: 12.7%; inhibition [28]: 63.5%; inhibition [29]: 4.33%; inhibition [30]: -0.14%; inhibition [31]: 1.64%; inhibition [32]: -1.04%; inhibition [33]: 2.06%; inhibition [34]: 14.4%; inhibition [35]: 6.81%; inhibition [36]: 41%; inhibition [37]: 3.84%; inhibition [38]: 5.56%; inhibition [39]: 13.7%; inhibition [40]: 57.1%; inhibition [41]: 9.47%; inhibition [42]: 52.3%; inhibition [43]: 1.05%; inhibition [44]: 0.84%; inhibition [45]: -2.86%; inhibition [46]: -0.63%; inhibition [47]: 1.43%; inhibition [48]: 4.49%; inhibition [49]: 12.5%; inhibition [50]: 42.2%; inhibition [51]: 2.6%; inhibition [52]: 13.1%; inhibition [53]: 3.98%; inhibition [54]: 4.15%; inhibition [55]: 13.5%; inhibition [56]: 52.3%
